Laboratory results from ChEMBL document CHEMBL3988442, “University of Dundee, Small-Polar-MMV Screening Library” (2021).
Among all 53,000 compounds or so, about 900 (1.7%) showed an effect of 50% or more. The sample holds strong results, similar compounds and a random draw of the others, so the mix is not that of the screen.

Tested on: Mycobacterium tuberculosis
Assay: Cornell - Phenotypic assay to identify agents that inhibit growth of Mycobacterium tuberculosis
Format: functional
Design: scale not given: direction of the effect not stated beside the values
Conditions: 10 mM as filed; unlikely as a test dose

Compound | Percent Effect
CCC(CN1CCCC1)n1cncc1-c1cnn(-c2ccccc2)c1.Cl (configuration not stated) | 55.09%
CCSc1ncccc1C(=O)NCc1ccc(N(C)C)cc1 | 4.638%
COc1cc(CNCc2c(C)nn(CC(C)C)c2N(C)C)ccn1 | -17.24%
O=C(c1cc(-c2ccn(CC3CC3)n2)n2ccccc12)N1CCCO1 | 45.3%
CC(C)c1cc(=O)[nH]c(-n2nc(C3CC3)cc2N)n1 | 108.3%
CCOCC1CN(Cc2ccc(OC)cc2)Cc2nn(C)cc21.O=C(O)C(F)(F)F (configuration not stated) | -10.16%
Cc1nn(C)c(C)c1C1CCCN1CCCc1nc2ccccc2o1 (configuration not stated) | 65.17%
O=C1NC2(CCc3ccccc31)CCN(C(=O)c1ccncc1)C2 (configuration not stated) | 9.772%
CCN(CC)S(=O)(=O)CC(=O)N1CCc2ccc(Cl)cc21 | 4.859%
Cc1oc(C)c(C(=O)NS(=O)(=O)c2ccc3c(c2)OCCO3)c1Br | 6.395%
COc1ccc(CN(C)CC(=O)Nc2ccc3[nH]c(=O)[nH]c3c2)cc1F | -12.93%
COc1cc(C2CC(=O)Oc3cc(C)[nH]c(=O)c32)ccc1O (configuration not stated) | 15.79%
CSCCC1c2nc[nH]c2CCN1Cc1ccccc1C#N (configuration not stated) | 19.15%
O=C(Cn1ccnc1)N1CCCC(OCc2cccnc2)C1 (configuration not stated) | -41.24%
N#Cc1nc(COc2ccc3c(c2)OCO3)oc1N1CCCCCC1 | 35.88%
CN1CC(Nc2nc3c(cnn3C(C)(C)C)c(=O)[nH]2)CCC1=O (configuration not stated) | 12.63%
O=C(c1nnn(-c2ccc(C(F)(F)F)cc2)n1)N1CC(O)C1 | 30.38%
CCn1cc2c(n1)CN(Cc1sccc1C)CC2COCC1CC1.O=C(O)C(F)(F)F (configuration not stated) | 57.43%
O=C(Nc1cccc2c1CCCC2)C1CCCN1c1nccs1 (configuration not stated) | -2.486%
O=C(c1ccnnc1)N1CC[C@@H](O)[C@@H]1Cc1ccccc1 | -23.76%
COc1cccc(C(C)N2CCN(S(C)(=O)=O)CC2)c1 (configuration not stated) | -32.99%
O=C(c1cc(COc2ccc3c(c2)OCO3)[nH]n1)N1CCOCC1 | 35.93%
CCc1oc(C(=O)N(C)Cc2ccncc2)cc1CN(CC)CC | 3.07%

Compound | Percent Effect
O=C(Cc1cccc(Cl)c1)N[C@@H]1CCNC[C@H]1O | 2.906%
Cc1csc2nc3n(c(=O)c12)CCN(Cc1c[nH]cn1)CC3.Cl | -9.915%
COCCN1CC2(CCN(Cc3ccco3)CC2)c2ccccc21 | 57.89%
COc1ccc(CNCC2CCN(c3ccccc3OC)C2)cc1O (configuration not stated) | 59.98%
O=C(O)C(F)(F)F.O=C(O)C(F)(F)F.c1c(CN2CCCC2)nc2n1CCN(C1CCOCC1)C2 | 3.362%
CN(Cc1nnc(-c2cccs2)o1)C(C(N)=O)c1cccc(F)c1 (configuration not stated) | 15.31%
COC(=O)N1CCC(Nc2ccc(C#N)c(Cl)c2)C1 (configuration not stated) | 66.83%
CCOC(=O)CNC(=O)c1scnc1C | 8.54%
Cc1ccc(CN(CCCn2ccnc2)Cc2ccccc2O)s1.O=C(O)CC(O)(CC(=O)O)C(=O)O | -13.23%
CN(Cc1ccncc1)c1cncc(Br)c1 | -1.215%
CCN1CCc2cc(-c3cncn3CCNC3CCS(=O)(=O)C3)ccc21.Cl (configuration not stated) | 12.29%
O=C(NCCc1ccccc1)NCCN1CCC(c2cccs2)CC1 | 45.08%
O=C(Nc1cccc(OCc2cccc(F)c2)c1)C1COCCO1 (configuration not stated) | 108%
Cc1cnn(CC2CCCN2C(=O)c2cccc(S(C)(=O)=O)c2)c1 (configuration not stated) | 1.06%
c1ccc(-c2cc(CN3C[C@H]4CC[C@H]3C4)on2)cc1 | 18.4%
CCc1cnc(N2CC[C@H]3[C@@H]2CCC(=O)N3c2cccnc2)nc1.O=C(O)C(F)(F)F.O=C(O)C(F)(F)F | 5.714%
COc1ccc(NC(=O)Cn2c(=O)nc(N)c3cc(C)sc32)cc1 | 0.3474%
CCOc1cccc(COC(=O)c2ccc(Cl)cn2)n1 | 25.49%
Cc1cc(NC(=O)CN2CCN(C3CCCC3)C(=O)C2)nn1C | 12.31%
Cc1cc(CC(=O)NC2CCCN(Cc3ccccc3)C2=O)n[nH]1 (configuration not stated) | -5.186%
Cc1cccc(C)c1NC(=O)CC(CN1CCN(C)CC1)C(=O)O (configuration not stated) | 68.43%
CCOCC(O)CN1CCN(C(=O)c2ccc(N(C)C)nc2)CC1 (configuration not stated) | 18.97%
Cc1cc(N(C)Cc2ccsc2)n2nc(C)c(C)c2n1 | 80.58%

Compound | Percent Effect
CCC(CN1CCOCC1)n1cncc1-c1ccc2c(c1)CCCN2C.Cl (configuration not stated) | 15.31%
Cc1ccsc1CN(CCN(C)C)Cc1ccccn1 | 3.624%
OCc1ccc(CN(CCCn2ccnc2)Cc2cccnc2)o1 | 33.2%
COc1ccccc1C(=O)N1CCOC2(CCCN(C(C)=O)C2)C1 (configuration not stated) | 23.26%
COCCC(=O)N1CCCC([C@@H]2C[C@H](C(F)F)n3ncnc3N2)C1 (some centres not stated) | 3.93%
O=C(O)C(F)(F)F.c1cnc(N2C[C@@H]3COC[C@]3(COCC3CCCC3)C2)nc1 | 53.05%
CCOc1ccc(Cc2c(O)nc(SC)n(-c3ccccc3)c2=O)cc1 | 8.957%
CSCCC(=O)N1CCCC(c2ncc[nH]2)C1 (configuration not stated) | 7.779%
CCOC(=O)C(C)NC(=O)CCc1ccc(F)cc1 (configuration not stated) | 12.11%
CCC(CO)N(Cc1cccnc1)C(=O)c1ccncc1F (configuration not stated) | 1.978%
Cc1cc(F)ccc1N1CCC(N2C[C@@H](CN(C)C)[C@@H](CO)C2)CC1 | 20.05%
Cc1cc(N2CCC(O)(CN(C)C(=O)CCN)CC2)c2cnccc2n1 | 43.24%
CC(C)NC(=O)N1CCC[C@H]1C(=O)NCCCc1cccc(F)c1 | -6.686%
CCN1CCN(c2nsc(-c3cccnc3)c2C#N)CC1 | 8.063%
Cn1ncc2c(N3CCCN(C(=O)c4ccsc4)CC3)ncnc21 | 16.86%
Cn1ncc2ccc(C3CCCN(Cc4cccs4)C3)nc21 (configuration not stated) | -1.871%
Cc1nn(C)c2c(=O)n(CC(=O)NCc3ccc(N(C)C)cc3)ccc12 | 96.11%
O=C(Cn1ccnc1)N1C[C@@H]2CC[C@H](Oc3ccccc3F)[C@@H]2C1 | -34.19%
O=C(NC1CC1)[C@H]1CN(Cc2ccccc2)C[C@@H]1C(=O)c1ccccc1 | 30.86%
Cc1ccc(CN2CCc3onc(C(=O)Nc4cccnc4)c3C2)o1.O=C(O)C(F)(F)F.O=C(O)C(F)(F)F | 61.31%
Nc1cc(-c2nccnc2N2CCCC2)c2cc[nH]c2n1 | -1.136%
